Laboratory results reported in PubChem BioAssay (Tox21).
Records with an inconclusive call do not appear. Activity calls are given as the source filed them. Unless noted, calls follow the shape of the full dose curve.

Tests used:
[1] = Nuclear factor erythroid 2-related factor 2/antioxidant responsive element (Nrf2/ARE) small molecule agonists: qHTS cell viability counter screen in human keratinocytes (AID 1919968; active = well fitted curve in the direction sought with a large enough effect in the repeat runs; an effect the other way counts as inactive or inconclusive; also: nearly all actives have a fitted effect of over 55% in size; also: potency is read from the fitted curve at half-maximal effect); conditions: KeratinoSens HaCaT ARE cells viability, CellTiter-Fluor, 24 h; series mostly up to 92.4 µM
Method in brief: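 Viability counter-screen: KeratinoSens reporter cells, DMSO-delivered compounds, 23 h at 37 C, CellTiter-Fluor fluorescence.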

[2] = Nuclear factor erythroid 2-related factor 2/antioxidant responsive element (Nrf2/ARE) small molecule agonists: luciferase reporter gene qHTS assay in human keratinocytes (AID 1919969); conditions: KeratinoSens HaCaT ARE-luciferase, luminescence, 24 h; series mostly up to 92.4 µM; also: nearly all actives have a fitted effect of over 35% in size; also: potency is read from the fitted curve at half-maximal effect
[3] = biological target: Gonadotropin-releasing hormone receptor (Homo sapiens) (UniProt P30968); assay: Human gonadotropin-releasing hormone receptor (GnRHR) small molecule agonists, calcium flux assay in GnRHR-HEK293 cells (AID 1920063); conditions: calcium flux fluorescence, agonist mode; series mostly up to 57.6 µM; also: nearly all actives have a fitted effect of over 35% in size
Gonadotropin-releasing hormone receptor (Homo sapiens), sequence (P30968 whole entry, looked up): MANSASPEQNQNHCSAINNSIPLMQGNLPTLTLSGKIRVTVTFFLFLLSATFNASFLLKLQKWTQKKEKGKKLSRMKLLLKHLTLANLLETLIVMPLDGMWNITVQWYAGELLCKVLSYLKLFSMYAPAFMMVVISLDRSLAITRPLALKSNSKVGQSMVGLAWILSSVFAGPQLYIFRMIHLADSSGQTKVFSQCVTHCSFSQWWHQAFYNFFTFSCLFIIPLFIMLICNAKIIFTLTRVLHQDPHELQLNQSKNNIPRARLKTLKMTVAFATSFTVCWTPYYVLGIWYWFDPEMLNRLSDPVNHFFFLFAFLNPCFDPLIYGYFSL
Method in brief: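 Tox21-format agonist screen using human GnRHR-expressing HEK293 cells and a fluorescent calcium dye; kinetic 3-min fluorescence reading after compound addition, 15-point concentration series run in triplicate.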

[4] = biological target: KiSS-1 receptor (Homo sapiens) (UniProt Q969F8); assay: Human kisspeptin (KISS1R) small molecule agonists, calcium flux assay in KISS1R-HEK293 cells (AID 1920064; active = well fitted curve in the direction sought with a large enough effect in the repeat runs; an effect the other way counts as inactive or inconclusive); conditions: KISS1R-HEK293, calcium flux fluorescence, agonist; series mostly up to 76.8 µM
KiSS-1 receptor (Homo sapiens), sequence (Q969F8 whole entry, looked up): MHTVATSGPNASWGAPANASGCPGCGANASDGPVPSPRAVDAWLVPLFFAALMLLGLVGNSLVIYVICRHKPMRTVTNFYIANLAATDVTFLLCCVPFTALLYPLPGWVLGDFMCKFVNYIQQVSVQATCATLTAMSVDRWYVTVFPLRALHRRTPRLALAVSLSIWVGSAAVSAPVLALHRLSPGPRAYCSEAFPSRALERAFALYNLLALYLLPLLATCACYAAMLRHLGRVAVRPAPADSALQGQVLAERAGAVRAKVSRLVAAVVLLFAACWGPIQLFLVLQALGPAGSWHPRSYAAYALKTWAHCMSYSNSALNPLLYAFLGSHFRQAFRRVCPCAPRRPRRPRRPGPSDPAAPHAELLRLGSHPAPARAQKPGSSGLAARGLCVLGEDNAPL
Method in brief: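 Intracellular calcium mobilization in KISS1R-HEK293 cells was recorded by fluorescence (Ex/Em 480/540) for 3 min following compound addition to cells pre-loaded 1 h with calcium dye.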

[5] = p53 small molecule agonists, cell-based qHTS assay with rat liver microsomes (AID 1963578); conditions: HCT-116 p53RE-bla, beta-lactamase ratio, 16 h; series mostly up to 66 µM
Method in brief: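 Agonist mode in p53RE-bla reporter cells, with compounds co-incubated 16 h at 37 C alongside 0.5 mg/mL rat liver microsomes and 0.5 mg/mL NADPH (final), followed by a 2 h LiveBLAzer detection step.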

[6] = p53 small molecule agonists, cell-based qHTS assay with human liver microsomes: qHTS cell viability counter screen (AID 1963579); conditions: p53RE-bla HCT-116 viability, ATP luminescence, 16 h, HLM; series mostly up to 66 µM; also: nearly all actives have a fitted effect of over 45% in size; also: potency is read from the fitted curve at half-maximal effect
Method in brief: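 Metabolically activated exposure: compounds, human liver microsomes and NADPH (0.5 mg/mL final apiece) were added to p53RE-bla cells seeded 5 h earlier, left 16 h at 37 C, and then assessed for viability by CellTiter-Glo luminescence.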

[7] = p53 small molecule agonists, cell-based qHTS assay with rat liver microsomes: qHTS cell viability counter screen (AID 1963580); conditions: p53RE-bla HCT-116 + rat microsomes, ATP viability, 16 h; series mostly up to 66 µM; also: nearly all actives have a fitted effect of over 45% in size; also: potency is read from the fitted curve at half-maximal effect
Method in brief: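 p53RE-bla HCT-116 cells were exposed 16 h at 37 C to compounds with rat liver microsomes (0.5 mg/mL) and NADPH (0.5 mg/mL). Viability was measured in the same wells as ATP content by CellTiter-Glo luminescence.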

[8] = biological target: 5-hydroxytryptamine receptor 2A (Homo sapiens) (UniProt P28223); assay: 5-hydroxytryptamine receptor 2A (HTR2A) small molecule agonists, cell-based qHTS assay (AID 1963587); conditions: HTR2A-CHO cells, calcium flux fluorescence, agonist mode; series mostly up to 76.8 µM; also: nearly all actives have a fitted effect of over 30% in size
5-hydroxytryptamine receptor 2A (Homo sapiens), sequence (P28223 whole entry, looked up): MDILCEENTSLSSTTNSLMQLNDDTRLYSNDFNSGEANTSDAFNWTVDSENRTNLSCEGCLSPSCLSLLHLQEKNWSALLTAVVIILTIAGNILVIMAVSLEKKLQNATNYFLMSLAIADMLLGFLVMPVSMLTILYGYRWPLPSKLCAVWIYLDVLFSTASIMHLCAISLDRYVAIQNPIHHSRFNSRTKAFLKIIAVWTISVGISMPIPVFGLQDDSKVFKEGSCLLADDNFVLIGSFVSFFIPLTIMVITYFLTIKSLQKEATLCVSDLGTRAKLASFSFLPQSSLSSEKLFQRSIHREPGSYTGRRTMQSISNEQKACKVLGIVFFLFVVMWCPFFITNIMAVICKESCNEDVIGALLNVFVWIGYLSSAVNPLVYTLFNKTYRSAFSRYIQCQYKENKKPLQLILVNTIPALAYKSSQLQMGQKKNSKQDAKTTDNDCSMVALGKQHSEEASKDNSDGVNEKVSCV
Method in brief: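 CHO cells stably expressing human HTR2A, plated 18 h, loaded with calcium dye 1 h at 37 C. Agonist mode: compounds added and intracellular calcium fluorescence recorded kinetically for 2 min at 1 sec intervals.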

[9] = biological target: Muscarinic acetylcholine receptor M1 (Homo sapiens) (UniProt P11229); assay: Cholinergic receptor muscarinic 1 (CHRM1) small molecule antagonists, cell-based qHTS assay (AID 1963588); conditions: CHRM1-CHO antagonist mode, calcium flux fluorescence; series mostly up to 61.5 µM; also: nearly all actives have a fitted effect of over 40% in size
Muscarinic acetylcholine receptor M1 (Homo sapiens), sequence (P11229 whole entry, looked up): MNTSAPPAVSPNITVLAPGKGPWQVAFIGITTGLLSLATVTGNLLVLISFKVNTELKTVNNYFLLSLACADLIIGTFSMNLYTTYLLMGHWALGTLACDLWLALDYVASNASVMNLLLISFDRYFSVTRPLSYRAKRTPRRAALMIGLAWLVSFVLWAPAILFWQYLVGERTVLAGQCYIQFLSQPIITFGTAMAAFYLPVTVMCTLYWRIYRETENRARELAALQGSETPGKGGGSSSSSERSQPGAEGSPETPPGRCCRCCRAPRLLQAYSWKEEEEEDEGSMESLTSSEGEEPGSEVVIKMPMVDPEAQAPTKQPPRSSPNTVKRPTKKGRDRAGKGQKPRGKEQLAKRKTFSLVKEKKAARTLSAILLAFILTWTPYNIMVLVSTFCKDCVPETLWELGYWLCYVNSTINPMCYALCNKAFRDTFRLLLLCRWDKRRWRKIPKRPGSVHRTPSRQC
Method in brief: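 CHRM1-CHO calcium-flux assay, antagonist mode. Cells were seeded 18 h, dye-loaded 1 h at 37 C and given compound for 5 min at RT, then acetylcholine was added at 50nM. FDSS fluorescence was read 3 min; 15 concentrations, three runs.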

[10] = biological target: Muscarinic acetylcholine receptor M1 (Homo sapiens) (UniProt P11229); assay: Cholinergic receptor muscarinic 1 (CHRM1) small molecule agonists, cell-based qHTS assay (AID 1963589); conditions: CHRM1-CHO cells, agonist mode, calcium flux fluorescence; series mostly up to 76.8 µM; also: nearly all actives have a fitted effect of over 35% in size
Method in brief: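 Stable CHRM1-CHO cells (human receptor) were incubated 18 h, dye-loaded for 1 h at 37 C and exposed to test compounds for agonist activity, with calcium-dependent fluorescence followed kinetically.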

[11] = cAMP Responsive Elements (CRE) small molecule antagonists, cell-based qHTS assay (AID 1963591; active = well fitted inhibition curve with a large enough effect in the signal ratio in the repeat runs, not every such curve was filed as active; the % refers to the signal ratio); conditions: CRE-bla HEK293T, beta-lactamase FRET ratio; series mostly up to 92.4 µM
Method in brief: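 qHTS in CRE-bla HEK 293T cells: compound in DMSO, then 0.25 uM NKH477 (final), 3 h at 37 °C/5% CO2; beta-lactamase FRET read-out after 2 h substrate incubation.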

[12] = biological target: Beta-2 adrenergic receptor (Homo sapiens) (UniProt P07550); assay: Adrenergic beta2 receptor (ADRB2) small molecule antagonists, cell-based qHTS assay (AID 1963592); conditions: CHO-ADRB2 cells, isoproterenol-stimulated cAMP HTRF ratio, 0.5 h; series mostly up to 92.4 µM; also: nearly all actives have a fitted effect of over 50% in size; also: potency is read from the fitted curve at half-maximal effect
Beta-2 adrenergic receptor (Homo sapiens), sequence (P07550 whole entry, looked up): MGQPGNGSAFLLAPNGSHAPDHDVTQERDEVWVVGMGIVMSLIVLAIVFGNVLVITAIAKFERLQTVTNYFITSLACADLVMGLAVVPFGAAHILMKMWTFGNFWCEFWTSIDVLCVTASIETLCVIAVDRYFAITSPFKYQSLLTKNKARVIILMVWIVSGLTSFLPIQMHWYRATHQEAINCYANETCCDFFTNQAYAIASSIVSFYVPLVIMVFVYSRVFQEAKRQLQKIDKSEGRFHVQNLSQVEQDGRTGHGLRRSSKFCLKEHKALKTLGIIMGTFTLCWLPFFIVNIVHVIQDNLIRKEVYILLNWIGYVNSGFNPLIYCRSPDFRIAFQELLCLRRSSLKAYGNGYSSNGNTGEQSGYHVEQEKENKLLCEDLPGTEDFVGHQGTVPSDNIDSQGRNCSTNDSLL
Method in brief: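 Cells (CHO, stable ADRB2 overexpression) incubated 18-20hr at 37C; compounds added from DMSO; agonist mix (1nM isoproterenol, 100uM IBMX, 25uM Ro-20-1724) added; 0.5hr RT; d2-cAMP and anti-cAMP-cryptate added; 1hr RT; 665/615 nm read.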

[13] = biological target: D(2) dopamine receptor (Homo sapiens) (UniProt P14416); assay: Dopamine D2 receptor (DRD2) small molecule antagonists, cell-based qHTS assay (AID 1963595; active = well fitted inhibition curve with a large enough effect in the signal ratio in the repeat runs, with a control signal flat; the % refers to the signal ratio); conditions: HEK293-DRD2 cAMP HTRF antagonist mode; series mostly up to 92.4 µM
D(2) dopamine receptor (Homo sapiens), sequence (P14416 whole entry, looked up): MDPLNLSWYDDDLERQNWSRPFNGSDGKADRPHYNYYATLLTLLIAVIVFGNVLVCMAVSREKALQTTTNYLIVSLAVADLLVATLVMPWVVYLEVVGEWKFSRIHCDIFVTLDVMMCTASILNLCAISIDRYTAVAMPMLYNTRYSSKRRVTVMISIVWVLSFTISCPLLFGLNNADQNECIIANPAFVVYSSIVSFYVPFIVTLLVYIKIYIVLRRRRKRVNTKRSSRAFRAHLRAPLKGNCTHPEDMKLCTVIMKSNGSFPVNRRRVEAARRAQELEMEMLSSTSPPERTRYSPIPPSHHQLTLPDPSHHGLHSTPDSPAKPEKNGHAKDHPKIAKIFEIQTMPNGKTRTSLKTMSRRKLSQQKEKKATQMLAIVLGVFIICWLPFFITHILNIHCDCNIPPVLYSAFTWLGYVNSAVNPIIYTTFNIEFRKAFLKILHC
Method in brief: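 Antagonist mode in DRD2-HEK293 cells: after compound addition with 0.1 mM Ro20-1724, cells received quinpirole (12 nM) and NKH477 (200 nM) for 30 min at room temperature; HTRF cAMP read after 1 h detection.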

[14] = G protein-coupled receptor (GPCR) small molecule agonists, calcium flux assay: HEK293 wild type cell line counter screen (AID 1920065); conditions: HEK293 WT calcium flux, fluorescence, agonist mode; series mostly up to 57.6 µM
Method in brief: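 In this agonist-mode screen, ATP is the positive control and DMSO the vehicle. Cells grow 18 h before a 1 h dye incubation at 37 C; signal is taken at Ex/Em 480/540 over 3 min.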

[15] = p53 small molecule agonists, cell-based qHTS assay with human liver microsomes (AID 1963577); conditions: HCT-116 p53RE-bla with human liver microsomes, ratio, 16 h; series mostly up to 66 µM;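 also: p53 response element beta-lactamase reporter cells with liver microsomes plus NADPH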
Method in brief: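 In this qHTS, p53 response-element beta-lactamase cells receive test compound together with a microsome/NADPH activating system (0.5 mg/mL final each) and are incubated 16 h at 37 C before LiveBLAzer fluorescence detection.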

[16] = p53 small molecule agonists, cell-based qHTS assay: qHTS cell viability counter screen (AID 1963581); conditions: p53RE-bla HCT-116 viability, ATP luminescence, 16 h; series mostly up to 66 µM; also: nearly all actives have a fitted effect of over 45% in size; also: potency is read from the fitted curve at half-maximal effect
Method in brief: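 Compounds are pinned onto HCT-116 p53RE-bla cells and left 16 h at 37 C. Following the reporter FRET read, ATP is quantified by CellTiter-Glo luminescence after 30 min at room temperature.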

[17] = cAMP Responsive Elements (CRE) small molecule agonists, cell-based qHTS assay (AID 1963590); conditions: CRE-bla HEK293T, beta-lactamase FRET ratio, 3 h; series mostly up to 92.4 µM
Method in brief: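 FRET-based beta-lactamase readout (LiveBLAzer B/G, 2 h RT) quantified CRE activation in HEK 293T CRE-bla cells after 3 h treatment with DMSO-dissolved compounds.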

[18] = biological target: 5-hydroxytryptamine receptor 2A (Homo sapiens) (UniProt P28223); assay: 5-hydroxytryptamine receptor 2A (HTR2A) small molecule antagonists, cell-based qHTS assay (AID 1963586); conditions: HTR2A-CHO cells, DOI-induced calcium flux, fluorescence; series mostly up to 61.5 µM; also: nearly all actives have a fitted effect of over 45% in size
Method in brief: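 Antagonist-mode intracellular calcium assay: DOI (4 nM) added after 5 min compound pre-incubation at room temperature to dye-loaded HTR2A-CHO cells. Fluorescence followed for 3 min, sampled every second.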

[19] = biological target: Beta-2 adrenergic receptor (Homo sapiens) (UniProt P07550); assay: Adrenergic beta2 receptor (ADRB2) small molecule agonists, cell-based qHTS assay (AID 1963593); conditions: CHO-ADRB2 cells, cAMP HTRF, 30 min; series mostly up to 92.4 µM;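 also: CHO cells stably overexpressing human ADRB2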
Method in brief: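 CHO cells stably over-expressing ADRB2 were plated overnight at 37C, then dosed with compounds plus a stimulation mix containing 100uM IBMX and 25uM Ro-20-1724 for 0.5hr at room temperature. cAMP was measured by HTRF competition, 1hr.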

[20] = biological target: D(2) dopamine receptor (Homo sapiens) (UniProt P14416); assay: Dopamine D2 receptor (DRD2) small molecule agonists, cell-based qHTS assay (AID 1963594); conditions: HEK293-DRD2 cAMP HTRF, agonist mode, 30 min; series mostly up to 92.4 µM; also: nearly all actives have a fitted effect of over 35% in size
Method in brief: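 HEK293 cells stably expressing human DRD2, pre-treated with PDE inhibitor Ro20-1724 (0.1 mM final) and compound 10 min at room temperature, then stimulated with NKH477 (200nM […]) for 30 min. cAMP read by HTRF (665/620 nm).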

Measured: Potency

CO/N=C(/C1=NOCCO1)c1ccccc1Oc1ncnc(Oc2ccccc2Cl)c1F
not listed: [14] | [15] | [16] | [17] | [18] | [19] | [20]
inactive: all other assays above

COc1ccc2c(C(=O)c3ccc(Cl)cc3)c(C)n(CC(=O)O)c2c1
not listed: [4] | [18] | [19] | [20]
inactive: all other assays above

Cc1nc(N(C)C)nc(OC(=O)N(C)C)c1C
not listed: [5] | [14] | [15]
inactive: all other assays above

CC(C)NCC(O)c1ccc([N+](=O)[O-])cc1 (stereo not drawn)
active: [12] 5.96 µM
not listed: [4] | [19] | [20]
inactive: all other assays above

CC(C)CC#N
not listed: [5] | [10] | [14] | [15] | [19]
inactive: all other assays above

O=[N+]([O-])c1ccc(F)c([N+](=O)[O-])c1
active: [1] 27.6 µM
inactive: [2] | [3] | [4] | [16] | [18] | [8] | [9] | [10]

O=C(O)C(F)(F)C(F)(F)C(F)(F)C(F)(F)C(F)(F)F
not listed: [4] | [9]
inactive: all other assays above

O=S(=O)(Cl)c1ccccc1
not listed: [5] | [9] | [14] | [15]
inactive: all other assays above

O=[N+]([O-])c1ccc(CCl)cc1
active: [2] 60.1 µM
not listed: [4] | [7] | [18] | [19]
inactive: all other assays above

N#Cc1sc2c(=O)c3ccccc3c(=O)c=2sc1C#N
active: [1] 6.11 µM | [2] 2.17 µM | [6] 5.13 µM | [7] 16.2 µM | [16] 4.08 µM
not listed: [4] | [11] | [17] | [18] | [19]
inactive: all other assays above

CCOC(=O)CCN(SN(C)C(=O)Oc1cccc2c1OC(C)(C)C2)C(C)C
active: [2] 61.1 µM
not listed: [5] | [11] | [14] | [15] | [17]
inactive: all other assays above

O=C(N/N=C/c1ccc([N+](=O)[O-])o1)c1cc([N+](=O)[O-])cc([N+](=O)[O-])c1O
active: [2] 29.8 µM
not listed: [4] | [8] | [9] | [10] | [14] | [17] | [18]
inactive: all other assays above

COC1=CC(=O)O[C@@H](/C=C/c2ccc3c(c2)OCO3)C1
not listed: [4] | [6] | [11] | [16] | [17] | [18] | [19]
inactive: all other assays above

C[N+]1(CCC(C(N)=O)(c2ccccc2)c2ccccc2)CCCCC1
not listed: [4] | [5] | [12] | [15] | [19]
inactive: all other assays above
